{"source": "PubChem BioAssay (Tox21)", "key": {"[1]": {"assay": "qHTS assay for identifying genotoxic compounds that show differential cytotoxicity against isogenic chicken DT40 cell lines with known DNA damage response pathways - wild type cell line (AID 743012); further: nearly all actives have a fitted effect of over 60% in size", "summary_of_the_method": "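First, wild type DT40 cells were plated at 300 per well and equilibrated about 0.5 h at 37 C/5% CO2. Next, compounds in DMSO were added and exposure lasted 40 h. Finally, CellTiter-Glo was added for 30 min at room temperature and luminescence recorded.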"}, "[2]": {"assay": "qHTS assay for identifying genotoxic compounds that show differential cytotoxicity against isogenic chicken DT40 cell lines with known DNA damage response pathways - Rev3 mutant cell line (AID 743014); further: nearly all actives have a fitted effect of over 55% in size; further: potency means the concentration at half of the fitted maximal effect", "description": "National Center for Advancing Translational Sciences [NCATS]\nNIH Chemical Genomics Center [NCGC]\nU.S. Environmental Protection Agency [EPA]\nNational Institutes of Environmental Health Sciences [NIEHS]\nNational Toxicology Program [NTP]\nU.S. Food and Drug Administration [FDA]\nDNA repair pathways play a critical role in cellular homeostasis by repairing DNA damage induced by endogenous processes and xenobiotics. Isogenic chicken DT40 cell lines deficient in different DNA repair pathways can be used to identify genotoxic compounds and aid in characterizing the nature of the DNA damage induced. Two DNA repair-deficient cell lines with disrupted genes, Rad54/Ku70 or Rev3, were used to screen the Tox21 10K compound library. Possible genotoxicity was based on the presence of a significant increase in cytotoxicity in one or more of the DNA repair-deficient cell lines compared to that observed in the parental DNA repair-proficient cell line. […]\n300 DT40 mutant cells in 5 uL/well were dispensed into white, solid-bottom 1536-well plates using a Multidrop Combi (ThermoFisher Scientific, Waltham, MA) dispenser. […] After 5 uL per well of CellTiter-Glo reagent was added into each well of the assay plates, the plates were incubated for 30 min at room temperature and the luminescence intensity of the plates was measured using a ViewLux (PerkinElmer, Shelton, CT) plate reader."}, "[3]": {"assay": "qHTS assay for identifying genotoxic compounds that show differential cytotoxicity against isogenic chicken DT40 cell lines with known DNA damage response pathways - Rad54/Ku70 mutant cell line (AID 743015); further: nearly all actives have a fitted effect of over 60% in size"}}, "note": "Values joined by “and” are separate entries in the source; they are usually repeats but may differ in a detail not shown here. Equal entries are not always repeated. Inconclusive results are not listed. Entries that show only a call come without a potency. Where a structure was tested more than once in an assay, its records may differ in their call. Active and inactive are the calls of the source. The call rests on the fitted dose curve; in most records, active means well fitted curve in the direction sought with a large enough effect in the repeat runs; inconclusive means weak or mixed curves; inactive means no such curve, though single readings can be large; an effect the other way counts as inactive or inconclusive."}
{"smiles": "CC(C)C(=O)OCC(C)(C)C(OC(=O)C(C)C)C(C)C", "note": "(stereo not drawn)", "values": [{"measurement": "Potency", "setting": "[1]", "result": "inactive"}, {"measurement": "Potency", "setting": "[2]", "result": "inactive and 19.3 µM (active)"}, {"measurement": "Potency", "setting": "[3]", "result": "inactive"}]}
